Laboratory results as given in publication PMC6792352, “Limited Chemical Structural Diversity Found to Modulate Thyroid Hormone Receptor in the Tox21 Chemical Library” (Environmental Health Perspectives, 2019).
Structures can show the parent of a compound that is named as a salt. Where two headings read alike, the source gives them in different places.

Tested on: thyroid hormone receptor (endogenous TRα and TRβ)
Design: species or system GH3-TRE-Luc (rat pituitary); GH3-TRE-Luc luciferase reporter, antagonist mode against 1 nM T3, loss of signal, qHTS
[1] = read-out: Average AC50 (uM) GH3-TRE-Antag, antagonist mode, 1 nM T3, no GH3 cytotoxicity hit

Row | SMILES | AC50 (read-out: Average AC50 (uM) GH3-TRE-Antag, antagonist mode, 1 nM T3, no GH3 cytotoxicity hit, Average AC50 (uM) GH3-TRE-Antag, 24 h) | AC50 [1]
1 | CC(C)c1c(C(=O)Nc2ccccc2)c(-c2ccccc2)c(-c2ccc(F)cc2)n1CC[C@@H](O)C[C@@H](O)CC(=O)O [Atorvastatin calcium] | 14.2 µM | –
2 | CCCCCc1ccco1 [2-Pentylfuran] | – | 61.2 µM
3 | CCCCCCCCCCCCCCC[C@H](O)[C@@H](N)CO [Safingol] | – | 27.1 µM
4 | CCCCCC/C=C\CCCCCCCC(=O)O [(Z)-Hexadec-9-enoic acid] | – | 44.5 µM
5 | CCCCCCCCCCCCCCCCCCCCCC(=O)Nc1ccn([C@@H]2O[C@H](CO)[C@@H](O)[C@@H]2O)c(=O)n1 [Enocitabine] | – | 17.3 µM
6 | CC(=O)[C@H]1CC[C@H]2[C@@H]3CC=C4C[C@@H](O)CC[C@]4(C)[C@H]3CC[C@]12C [Pregnenolone] | – | 11.6 µM
7 | COc1cc(CNC(=O)CCCC/C=C/C(C)C)ccc1O [Capsaicin] | – | 34.4 µM
8 | CCN(CC)c1ccc(C(=O)c2ccccc2C(=O)O)c(O)c1 [2-[4-(Diethylamino)-2-hydroxybenzoyl]benzoic acid] | – | 43.7 µM
9 | CCC(=O)/C=C/c1ccc(OC)cc1 [1-(4-Methoxyphenyl)-1-pentene-3-one] | – | 79.8 µM
10 | COC(=O)Nc1nc2ccc([S+]([O-])c3ccccc3)cc2[nH]1 (stereo not shown) [Oxfendazole] | – | 12.2 µM
11 | CCCCNc1ccc(C(=O)OCCN(C)C)cc1 [Tetracaine hydrochloride] | – | 11.2 µM
12 | CCCCCCCCCCCCN [1-Dodecanamine] | – | 74.1 µM
13 | O=C(c1ccccc1)c1cc(Cl)ccc1O [(5-Chloro-2-hydroxyphenyl)phenylmethanone] | – | 84.3 µM
